Source: PubChem BioAssay AID686928 (Broad Institute, 2013)
Entries with a potency or affinity are not part of this list. A number with no mark means an inactive call. The source made the active and inactive calls. The rule behind the calls is not given here.

assay: HeLa cell cytotoxicity, dose response, cytotoxicity control, 24 h, plate reader, dry powder (AID 686928); conditions: series mostly up to 80 µM; activity change, negative = cytotoxicity: at the top concentration

**Q.** Which “activity change, negative = cytotoxicity” value does the source give for `O=c1ncn(-c2cccc(Cl)c2)c2ccc(Cl)cc12` here?
**A.** -6.27%

**Q.** For `Cc1cccc(-n2cnc(=O)c3ccccc32)c1`, which “activity change, negative = cytotoxicity” value is on record?
**A.** -8.44%

**Q.** With `O=c1ncn(-c2cccc(F)c2)c2ccccc12` as the compound, how does the “activity change, negative = cytotoxicity” value read?
**A.** 1.9%

**Q.** With `Cc1ccc2c(c1)c(=O)ncn2-c1cccc(Cl)c1` as the compound, how does the “activity change, negative = cytotoxicity” value read?
**A.** 0.664%

**Q.** Which “activity change, negative = cytotoxicity” value does the source give for `COc1cccc(-c2nnc(NC(=O)C3CCCCC3)o2)c1` here?
**A.** 1.34% [at 100 µM]

**Q.** For `O=C(Nc1nnc(-c2ccc3c(c2)OCCO3)o1)C1CC1`, which “activity change, negative = cytotoxicity” value is on record?
**A.** 2.93% [at 100 µM]

**Q.** Which “activity change, negative = cytotoxicity” value does the source give for `Cn1ccc(NC(=O)c2ccco2)n1` here?
**A.** 7.83% [at 100 µM]

**Q.** For `O=c1ncn(-c2ccc(Cl)cc2)c2ccccc12`, which “activity change, negative = cytotoxicity” value is on record?
**A.** 2.74%

**Q.** With `CCOC(=O)c1ccccc1Nc1cccc(Cl)c1` as the compound, how does the “activity change, negative = cytotoxicity” value read?
**A.** -5.61%

**Q.** For `COc1ccccc1-c1nnc(NC(=O)C2CCCCC2)o1`, which “activity change, negative = cytotoxicity” value is on record?
**A.** -5.13% [at 100 µM]

**Q.** For `O=c1[nH]cnc2ccccc12`, which “activity change, negative = cytotoxicity” value is on record?
**A.** -6.67%

**Q.** For `O=C(Nc1nnc(-c2ccc3c(c2)OCCO3)o1)C1CCC1`, which “activity change, negative = cytotoxicity” value is on record?
**A.** 5.69% [at 100 µM]

**Q.** For `Cc1cc(F)cc2nc3c(cc12)c(NC(=O)c1ccco1)nn3C`, which “activity change, negative = cytotoxicity” value is on record?
**A.** 2.47% [at 100 µM]

**Q.** With `Cc1ccc2cc3c(NC(=O)c4ccoc4)nn(C)c3nc2c1` as the compound, how does the “activity change, negative = cytotoxicity” value read?
**A.** -3.71%

**Q.** For `O=C(Cc1ccc(-c2ccccc2)cc1)N[C@@H]1CCOC1` (racemic), which “activity change, negative = cytotoxicity” value is on record?
**A.** -0.056% [at 100 µM]

**Q.** For `Cc1ccc2cc3c(NC(=O)c4cc5ccccc5o4)nn(C)c3nc2c1`, which “activity change, negative = cytotoxicity” value is on record?
**A.** -46.2% [at 100 µM]

**Q.** Which “activity change, negative = cytotoxicity” value does the source give for `CCn1nnnc1NC(C)c1ccc(N2CCCC2)cc1` (configuration not stated) here?
**A.** -0.569% [at 100 µM]

**Q.** Which “activity change, negative = cytotoxicity” value does the source give for `COc1ccc(-c2nnc(NC(C)=O)o2)cc1` here?
**A.** -0.903% [at 100 µM]

**Q.** Which “activity change, negative = cytotoxicity” value does the source give for `O=c1nc(Cc2ccccc2)n(-c2cccc(Cl)c2)c2ccccc12` here?
**A.** -5.09%

**Q.** Which “activity change, negative = cytotoxicity” value does the source give for `Cc1ccc2cc3c(NC(=O)c4cccs4)nn(C)c3nc2c1` here?
**A.** -31.7%

**Q.** With `CCn1nnnc1NCc1ccc(C(C)C)cc1` as the compound, how does the “activity change, negative = cytotoxicity” value read?
**A.** -0.472% [at 100 µM]

**Q.** For `O=c1ncn(-c2cccc(Cl)c2)c2ccccc12`, which outcome is on record?
**A.** inactive
